For 24 compounds, growth inhibition results are on record in PubChem BioAssay (NCI).

This is part of a sample that, as a whole, favours compounds with a hit. Of some 79,000 tested, about 15% had one in any assay. The source made the active and inactive calls. Cut-off read from the data, not from the text of the source: active = growth inhibition above about 70%; inactive = the rest.

The assay can be described thus: NCI Yeast Anticancer Drug Screen. Data for the rad50 strain (AID 155).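 Note: 0% = growth of vehicle-only cultures of the same strain.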 Conditions: S. cerevisiae rad50 strain growth inhibition; at 50.0 µM; hits give high values. In short, it runs like this:
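Relative growth inhibition (compound vs vehicle) was measured in yeast with a defined repair-gene alteration.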
With `O=C(O)c1c[nH]c2cc(O)ccc2c1=O`, the growth inhibition is -0.5% (inactive).
Next, `c1ccc2nc(N3CCCC3)c(N3CCCC3)nc2c1`: -8.75% (inactive).
Next, `O=C(NN1C(=O)C(Cl)C1c1cccc([N+](=O)[O-])c1)c1ccccc1O` (centres undefined): -17.4% (inactive); `CCc1cc2c(c3c1CCC3=O)CC1(Cc3ccc(C)cc3C1)C2` (centres undefined): -47.1% (inactive).
Next, `CC(=O)N(/C=C\C1=[N+](C)CCS1)c1ccccc1`: 10.2% (inactive); `O=C1C2CN(Cc3ccccc3)CC2C(=O)N1c1ccccc1` (centres undefined): 1.9% (inactive); `CC1(C)C[C@H](OC2CCCCO2)[C@H]2O[C@@]2(C)C1` (some centres undefined): 10.8% (inactive).
`CC(=O)C1CCCCCCC1=O` (centres undefined): the growth inhibition is 16.1% (inactive).
For the compound `CC(C)(C)C1=CC(=N/N=c2\scc(-c3ccccc3)n2Cc2ccccc2)C=C(C(C)(C)C)C1=O`, the growth inhibition was 17.4% (inactive).
Next, `Cc1ccc(Cl)cc1NC(=O)C(C)Oc1ccccc1` (centres undefined): 4.45% (inactive).
Next, `CCOC(=O)c1cnc2cc3c(cc2c1Nc1ccc2c(c1)OCO2)OCO3`: 12.4% (inactive); `Cc1ccc(S(=O)(=O)N(CCCc2c(Cl)nc(N)nc2Cc2ccccc2)c2ccccc2)cc1`: -9.75% (inactive).
Next, `CC1CS(=O)(=O)CC(C)S1(=O)=O` (centres undefined): -8.6% (inactive); `c1ccc2cc3c(cc2c1)OP1(=NP2(=NP4(=N1)Oc1cc5ccccc5cc1O4)Oc1cc4ccccc4cc1O2)O3`: 67.7% (inactive); `COc1ccc2c(c1)OC(C)(C)C(c1ccccc1)=C2c1ccc(OCCN2CCCC2)cc1`: 99.6% (active).
Turning to `Cc1ccc2nc(C(O)C(O)C(O)CO)[nH]c2c1` (centres undefined), the growth inhibition is -11.3% (inactive).
Next, `COc1cccc(NC(=O)CSc2nnc(-c3ccc(NC(C)=O)cc3)o2)c1`: -29.2% (inactive).
Turning to `COC(=O)C1=C(NC(=O)Nc2ccc([N+](=O)[O-])cc2)OC(C)(C)C1c1ccc(Cl)cc1` (centres undefined), the growth inhibition is 23.6% (inactive).
Regarding `CCOP(=Nc1ccccc1)(OCC)OCC`, the growth inhibition was 4.1% (inactive).
As to `Nc1c(S(=O)(=O)O)cc(S(=O)(=O)O)c2ccc(N=Nc3ccccc3)c(O)c12`, the growth inhibition was 7.15% (inactive).
`O=S1OCC#CCOS(=O)OCC#CCO1` (centres undefined): the growth inhibition is -7.1% (inactive).
As to `S=c1cc(Cc2ccccc2)[nH]c(=S)[nH]1`, the growth inhibition is -1.2% (inactive).
Next, `CCOC1CCC(C(C)=O)C(C#N)(C#N)C1(C#N)C#N` (centres undefined): 38.1% (inactive).
Next, `C1C2CC3(CO3)C1C1OC21` (centres undefined): -39.4% (inactive).
